Laboratory results taken from PubChem BioAssay (EPA / NIEHS).
Records with an inconclusive call do not appear. Calls of active or inactive are those of the source. How the source made its calls, unless noted: active means hit-call score of the fitted dose curve at least 0.9, where 1 is the maximum; inactive means score below 0.9.

What was measured:
[1] = BSK_LPS_PGE2: BioMAP Diversity Plus: LPS Assay for Prostaglandin E2 (PGE2) Biomarker Activity (AID 2283082); conditions: primary human HUVEC with PBMC; actives raise or lower the signal;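 on AC50: secreted prostaglandin E2 measured by ELISA in LPS-stimulated co-culture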
Summary of the method: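 Endpoint derived from bidirectional curve fitting versus DMSO of ELISA-measured PGE2 in LPS-stimulated human primary vascular co-culture (HUVEC with PBMC) harvested at 24 h.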

[2] = read-out: Macrophage colony-stimulating factor (MCSF), CSF1 (gene 1435); experiment: BSK_LPS_MCSF: BioMAP Diversity Plus: LPS Assay for Macrophage colony-stimulating factor (MCSF) Biomarker Activity (AID 2283083); conditions: primary human HUVEC with PBMC; actives raise or lower the signal
Summary of the method: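 ELISA readout of M-CSF after 24 h compound exposure in a human endothelial/PBMC co-culture. Activity, in either direction, is fitted relative to DMSO vehicle.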

[3] = read-out: Tissue Factor, F3 (gene 2152); experiment: BSK_LPS_TissueFactor: BioMAP Diversity Plus: LPS Assay for Tissue Factor Biomarker Activity (AID 2283084); conditions: primary human HUVEC with PBMC; actives raise or lower the signal
Summary of the method: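 ELISA signal for cell-surface Tissue Factor (CD142) was read 24 h after compound dosing of an LPS-stimulated human endothelial–PBMC primary co-culture. Gain or loss of signal was scored relative to DMSO.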

[4] = read-out: Tumor necrosis factor (Homo sapiens) (UniProt P01375); experiment: BSK_LPS_TNFa: BioMAP Diversity Plus: LPS Assay for Tumour Necrosis Factor alpha (TNFa) Biomarker Activity (AID 2283085); conditions: primary human HUVEC with PBMC; actives raise or lower the signal
Summary of the method: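 Primary human vascular co-culture of HUVEC and PBMC; TNFa ELISA 24 h after treatment, analysed as increase or decrease relative to DMSO control.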

[5] = read-out: Vascular cell adhesion molecule 1 (VCAM1), VCAM1 (gene 7412); experiment: BSK_LPS_VCAM1: BioMAP Diversity Plus: LPS Assay for Vascular cell adhesion molecule 1 (VCAM1) Biomarker Activity (AID 2283086); conditions: primary human HUVEC with PBMC; actives raise or lower the signal
Summary of the method: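 Primary human vascular co-culture (umbilical vein endothelium plus PBMC) stimulated with LPS received chemical; 24 h later VCAM-1 was read by ELISA. Overt cytotoxicity was assessed by sulforhodamine B staining of parallel cultures at the same time point.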

[6] = read-out: CD38, CD38 (gene 952); experiment: BSK_SAg_CD38: BioMAP Diversity Plus: SAg Assay for CD38 Biomarker Activity (AID 2283087); conditions: primary human HUVEC with PBMC; actives raise or lower the signal
Summary of the method: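 Fluorescence ELISA of cell-surface CD38 served as the read-out, with either increase or decrease fitted against DMSO controls. Cells were a human umbilical vein endothelium plus PBMC co-culture under SEB/TSST-1 stimulation, measured 24 h after dosing.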

[7] = read-out: CD40, CD40 (gene 958); experiment: BSK_SAg_CD40: BioMAP Diversity Plus: SAg Assay for CD40 Biomarker Activity (AID 2283088); conditions: primary human HUVEC with PBMC; actives raise or lower the signal
Summary of the method: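 Compounds were dosed onto a human primary endothelial–PBMC co-culture, and after 24 h CD40 was quantified by ELISA using a fluorescence signal. Activity in either direction was fitted relative to DMSO.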

[8] = read-out: CD69, CD69 (gene 969); experiment: BSK_SAg_CD69: BioMAP Diversity Plus: SAg Assay for CD69 Biomarker Activity (AID 2283089); conditions: primary human HUVEC with PBMC; actives raise or lower the signal
Summary of the method: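 ELISA, fluorescence read-out: CD69 on human umbilical vein endothelial cell + PBMC co-culture, 24 h post-dosing. Gain or loss of signal fitted bidirectionally against DMSO baseline.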

[9] = read-out: E-selectin (Homo sapiens) (UniProt P16581); experiment: BSK_SAg_Eselectin: BioMAP Diversity Plus: SAg Assay for Eselectin Biomarker Activity (AID 2283091); conditions: primary human HUVEC with PBMC; actives raise or lower the signal
Summary of the method: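 Co-culture: HUVEC + PBMC. Dose compound; 24 h. ELISA for E-selectin. Bidirectional fit vs DMSO.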

[10] = read-out: Monokine induced gamma interferon (MIG), CXCL9 (gene 4283); experiment: BSK_SAg_MIG: BioMAP Diversity Plus: SAg Assay for Monokine induced gamma interferon (MIG) Biomarker Activity (AID 2283092); conditions: primary human HUVEC with PBMC; actives raise or lower the signal
Summary of the method: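 ELISA readout of MIG/CXCL9; primary human umbilical vein endothelial cells co-cultured with peripheral blood mononuclear cells; 24 h post-dose; gain/loss fit vs DMSO baseline.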

[11] = read-out: Interleukin-8 (IL8), CXCL8 (gene 3576); experiment: BSK_SAg_IL8: BioMAP Diversity Plus: SAg Assay for Interleukin-8 (IL8) Biomarker Activity (AID 2283094); conditions: primary human HUVEC with PBMC; actives raise or lower the signal
Summary of the method: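 In this co-culture of human umbilical vein endothelium with peripheral blood mononuclear cells, IL-8 is assayed by ELISA at 24 h. DMSO serves as baseline for bidirectional curve fitting.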

[12] = BSK_SAg_Proliferation: Cell Proliferation Assessment in the BioMAP Diversity Plus: SAg Assay (AID 2283095); conditions: primary human HUVEC with PBMC;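 further: relative cell number as total protein by SRB absorbance in sub-confluent culture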
Summary of the method: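 Readout is SRB-stained protein (560 nm) in a primary human HUVEC and PBMC co-culture; sub-confluent cultures are read at 96 h. Activity is fitted bidirectionally using DMSO as baseline.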

[13] = BSK_SAg_SRB: Viability Assessment in the BioMAP Diversity Plus: SAg Assay (AID 2283096); conditions: primary human HUVEC with PBMC;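 further: cells read one day after compound addition; hits may be either gain or loss of signal compared with DMSO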
Summary of the method: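 Total protein by sulforhodamine B staining, 24 h after dosing, in HUVEC–PBMC co-culture; DMSO-referenced bidirectional fitting.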

[14] = biological target: human CYP1A1, CYP1A1 (gene 1543) (UniProt P04798); experiment: NVS_ADME_hCYP1A1: NovaScreen (NVS) CYP450-related Enzyme Activity (ADME) Assay for human CYP1A1 (AID 2283100; active means hit-call score of the fitted dose curve at least 0.9, where 1 is the maximum)
Sequence of human CYP1A1, CYP1A1 (gene 1543) (P04798 whole entry, looked up): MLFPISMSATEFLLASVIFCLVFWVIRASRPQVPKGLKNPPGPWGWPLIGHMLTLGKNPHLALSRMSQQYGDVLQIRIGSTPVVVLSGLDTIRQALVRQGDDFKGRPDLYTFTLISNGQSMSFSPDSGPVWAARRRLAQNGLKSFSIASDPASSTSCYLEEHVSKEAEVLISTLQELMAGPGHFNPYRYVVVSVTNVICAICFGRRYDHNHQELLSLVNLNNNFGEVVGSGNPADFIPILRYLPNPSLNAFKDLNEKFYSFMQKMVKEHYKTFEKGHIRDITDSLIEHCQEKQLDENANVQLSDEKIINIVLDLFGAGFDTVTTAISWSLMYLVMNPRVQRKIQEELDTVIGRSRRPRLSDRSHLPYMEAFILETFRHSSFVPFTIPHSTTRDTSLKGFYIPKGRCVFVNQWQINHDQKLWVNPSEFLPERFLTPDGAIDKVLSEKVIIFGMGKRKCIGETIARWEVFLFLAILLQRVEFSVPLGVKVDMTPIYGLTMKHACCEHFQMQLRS
Summary of the method: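 Recombinant hCYP1A1 + fluorogenic substrate, cell-free; 1 h; fluorescence read. Single-point 10 uM (duplicate) → concentration series, max 20 uM. Acetonitrile negative control.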

[15] = read-out: Monocyte Chemoattractant Protein-1 (MCP1), CCL2 (gene 6347); experiment: BSK_SAg_MCP1: BioMAP Diversity Plus: SAg Assay for Monocyte Chemoattractant Protein-1 (MCP1) Biomarker Activity (AID 2283090); conditions: primary human HUVEC with PBMC; actives raise or lower the signal
Summary of the method: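 MCP-1 levels in the endothelial–PBMC SAg co-culture were quantified by ELISA at 24 h post-dosing; both increases and decreases versus DMSO scored. Cytotoxicity monitored by SRB total protein in parallel cultures.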

[16] = BSK_SAg_PBMCCytotoxicity: PBMC Cytotoxicity Assessment in the BioMAP Diversity Plus: SAg Assay (AID 2283093); conditions: primary human HUVEC with PBMC;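 further: PBMC viability measured as Alamar Blue reduction fluorescence at 546/580 nm; fitted both ways against DMSO so a hit may be loss or gain of signal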;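 on AC50: PBMC superantigen activated with SEB plus TSST-1 one hour after compound addition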
Summary of the method: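 Compound added to 75,000 PBMC/well for 1 h; SEB and TSST-1 then added at 20 ng/mL final each; 90 h incubation; Alamar Blue 6 h; read 546/580 nm ex/em. Activity fitted bidirectionally relative to DMSO baseline.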

Measured: AC50

Sequence of Tumor necrosis factor (Homo sapiens) (P01375 whole entry, looked up): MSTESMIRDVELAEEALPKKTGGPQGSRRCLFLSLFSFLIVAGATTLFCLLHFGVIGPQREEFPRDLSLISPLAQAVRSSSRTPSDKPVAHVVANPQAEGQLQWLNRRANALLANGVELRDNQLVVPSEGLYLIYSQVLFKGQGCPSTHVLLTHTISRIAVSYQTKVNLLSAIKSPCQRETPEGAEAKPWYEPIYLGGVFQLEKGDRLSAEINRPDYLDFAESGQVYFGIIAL
Sequence of E-selectin (Homo sapiens) (P16581 whole entry, looked up): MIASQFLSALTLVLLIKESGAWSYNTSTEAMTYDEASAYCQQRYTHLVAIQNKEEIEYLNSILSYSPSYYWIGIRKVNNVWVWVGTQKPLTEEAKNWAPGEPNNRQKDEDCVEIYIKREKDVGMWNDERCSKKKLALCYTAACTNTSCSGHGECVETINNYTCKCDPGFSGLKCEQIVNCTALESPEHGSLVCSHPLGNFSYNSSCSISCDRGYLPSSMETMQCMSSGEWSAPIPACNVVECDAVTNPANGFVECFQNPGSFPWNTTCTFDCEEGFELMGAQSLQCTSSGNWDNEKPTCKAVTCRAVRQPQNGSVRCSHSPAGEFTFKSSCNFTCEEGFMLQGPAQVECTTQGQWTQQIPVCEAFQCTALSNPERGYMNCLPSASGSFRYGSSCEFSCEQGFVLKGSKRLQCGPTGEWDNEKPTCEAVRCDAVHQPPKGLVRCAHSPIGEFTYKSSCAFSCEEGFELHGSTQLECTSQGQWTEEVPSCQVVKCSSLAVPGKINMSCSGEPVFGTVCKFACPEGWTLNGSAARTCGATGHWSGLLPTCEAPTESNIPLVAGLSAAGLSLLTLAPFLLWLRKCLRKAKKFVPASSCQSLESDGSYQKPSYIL

CCCCCCCCCCCCCCOS(=O)(=O)O
active: [6] 20 µM
not listed: [14] | [15] | [16]
inactive: all other assays above

NC=O
not listed: [8] | [14] | [15] | [16]
inactive: all other assays above

CC(=O)[C@@]1(O)CC[C@H]2[C@@H]3CCC4=CC(=O)CC[C@]4(C)[C@H]3CC[C@@]21C
not listed: [13] | [14] | [15] | [16]
inactive: all other assays above

CN(C)CCCN1c2ccccc2Sc2ccc(Cl)cc21
active: [2] 30.1 µM | [4] 27.8 µM | [5] 29.9 µM | [6] 28.8 µM | [7] 29.5 µM | [9] 27.7 µM | [13] 28.3 µM
inactive: [1] | [3] | [14]

CCCC(=O)O
active: [12] 33.7 µM
not listed: [14]
inactive: all other assays above

OCC(CO)n1cnc(-c2ccc(F)cc2)c1-c1ccnc(Oc2ccccc2)n1
active: [1] 0.356 µM | [2] 1.72 µM | [3] 0.532 µM | [4] 0.416 µM | [16] 2.47 µM | [11] 0.24 µM | [12] 18.1 µM
inactive: [5] | [6] | [7] | [9] | [10] | [13]

O=C(O)CC(O)(CC(=O)O)C(=O)O
not listed: [13] | [14] | [16]
inactive: all other assays above

O=C1c2c(O)cccc2Cc2cccc(O)c21
not listed: [8] | [14]
inactive: all other assays above

CCCCCCCCCC[N+](C)(C)[O-]
active: [5] 35.5 µM
not listed: [8] | [14] | [15]
inactive: all other assays above

CC(C)NCC(O)c1ccc(O)c(O)c1 (stereo unspecified)
active: [4] 0.262 µM | [16] 13.5 µM | [12] 24.5 µM
not listed: [13] | [14] | [15]
inactive: all other assays above

NCCOCCOCCN
not listed: [14]
inactive: all other assays above

COC(=O)[C@H]1[C@H]2C[C@@H]3c4[nH]c5cc(OC)ccc5c4CCN3C[C@H]2C[C@@H](OC(=O)c2cc(OC)c(OC)c(OC)c2)[C@@H]1OC
inactive: [1] | [9] | [14]
active: [2] 21.2 µM | [3] 7.64 µM | [4] 28.7 µM | [5] 12 µM | [6] 25.7 µM | [7] 26.6 µM | [15] 22.6 µM | [10] 24.5 µM | [16] 23.9 µM | [13] 25.9 µM

CC(C)c1cccc(C(C)C)c1NC(=O)NS(=O)(=O)c1cc(C(C)(C)O)co1
active: [1] 1.04 µM
not listed: [8] | [14]
inactive: all other assays above

CCc1cc(C2=C(C(=O)O)N(c3ccccc3C(F)(F)F)S(=O)(=O)c3ccccc32)cc2c1OCO2
active: [6] 19.8 µM | [12] 15.3 µM
not listed: [8] | [14]
inactive: all other assays above

COC(=O)CCC(=O)OC
not listed: [8] | [13] | [14] | [15]
inactive: all other assays above

CCCCOC(=O)CCCCC(=O)OCCCC
not listed: [8] | [13] | [14] | [16]
inactive: all other assays above

CCCCC(CC)COC(=O)CCCCCCCC(=O)OCC(CC)CCCC (stereo unspecified)
not listed: [14] | [15] | [16]
inactive: all other assays above
